Measurements published in the supplement of paper PMC11219838.

Tests used:
Details in all cases: 60 µM; 5 days; temperature: 20 °C
Meloidogyne hapla J2 = experiment: proportion of mobile M. hapla J2 relative to DMSO control (fraction of DMSO control); higher = more viable, less nematicidal, active = 0.7 or less
How it was run: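 Sealed 96-well plates, each well holding around 25 M. hapla J2 in distilled water with compound pinned to 60 µM final (0.6% v/v DMSO), were shaken at 200 rpm for 5 days at 20 °C. Then 2 µL of 1 M NaOH was added to each well. Microscope-scored mobility was normalised to the mean of DMSO-only wells from the same plate. Eight such wells were on each plate, and the two biological replicates were averaged.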

Ditylenchus dipsaci = experiment: proportion of mobile D. dipsaci (mixed stage) relative to DMSO control (fraction of DMSO control); higher = more viable, less nematicidal, active = 0.86 or less; extreme values may be limits of the assay
How it was run: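 Mobility, expressed relative to DMSO controls, is the mean of two biological replicates. The test organisms were D. dipsaci grown on pea plants in Gamborg B-5 agar and extracted into water by filter funnel, with about 20 added per well of a 96-well plate in distilled water. Compound was pinned to 60 µM final (0.6% v/v DMSO), plates were sealed and shaken at 200 rpm for 5 days at 20 °C, and mobile worms were scored under a microscope once 2 µL 1 M NaOH had been added.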

[1] = test system: Caenorhabditis elegans dauer (daf-2(e1370)); experiment: proportion of mobile C. elegans dauer larvae relative to DMSO control (fraction of DMSO control); higher = more viable, less nematicidal, active = 0.63 or less; extreme values may be limits of the assay
How it was run: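 The proportion of mobile worms, relative to DMSO wells, was scored by dissection microscope and averaged over two biological replicates. Worms were C. elegans dauers, about 20 per well in liquid NGM in 96-well plates, generated from synchronized larvae on MYOB plates with E. coli OP50 at 25 °C for 48 h. They were treated with compound pinned to 60 µM final (0.6% v/v DMSO) and kept in sealed plates shaken at 200 rpm for 5 days at 20 °C.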

SMILES | proportion of mobile M. hapla J2 (Meloidogyne hapla J2) | proportion of mobile D. dipsaci (Ditylenchus dipsaci) | proportion of mobile C. elegans dauer larvae [1]
Cc1ccccc1-c1noc(-c2ccc(F)cc2)n1 | 0.909 (inactive) | 1 (inactive) | –
CC(C)(Oc1ccc(Cl)cc1)c1nc(-c2ccncc2)no1 | 0.91 (inactive) | 1 (inactive) | –
Cc1ccc(OCc2nc(-c3ccccc3Cl)no2)c(C)c1 | 1 (inactive) | 1 (inactive) | –
O=C(NCCc1ccccc1)c1ccccc1-c1nc(-c2ccccc2Cl)no1 | 0.669 (active) | 1 (inactive) | –
COc1ccccc1-c1nnc(SCC(=O)OCc2ccccc2)o1 | 0.978 (inactive) | 1 (inactive) | –
COc1ccc(-c2noc(COc3ccc(Br)cc3)n2)cc1 | – | 1 (inactive) | 1 (inactive)
COc1ccc(-c2noc(COc3ccc(C4CCCCC4)cc3)n2)cc1 | – | 1 (inactive) | 1 (inactive)
Clc1ccc(-c2noc(COc3ccccc3Cl)n2)cc1 | 0.891 (inactive) | 1 (inactive) | –
COc1ccc(NC(=O)CSc2nnc(-c3ccc(Br)cc3)o2)cc1 | 1.02 (inactive) | 1 (inactive) | –
COc1ccc(Cl)cc1-c1nc(-c2ccccc2C)no1 | 0.852 (inactive) | 1 (inactive) | –
CCCC(=O)Nc1ccccc1-c1nc(-c2ccncc2)no1 | 0.99 (inactive) | 1 (inactive) | –
O=C(CSc1nnc(-c2cccc(Br)c2)o1)c1ccc2c(c1)CCCC2 | 0.967 (inactive) | 1 (inactive) | –
N#Cc1ccc(CSc2nnc(-c3ccncc3)o2)cc1 | 0.972 (inactive) | 1 (inactive) | –
O=C(CSc1nnc(-c2ccc(Cl)cc2)o1)Nc1ccc(F)cc1 | 0.912 (inactive) | 1 (inactive) | –
CCN(Cc1ccccc1)C(=O)c1ccccc1-c1nc(-c2cccc(C)c2)no1 | 0.579 (active) | 1 (inactive) | –
CCc1nnc(NC(=O)CSc2nnc(-c3ccc(Cl)cc3Cl)o2)s1 | 0.875 (inactive) | 1 (inactive) | –
COc1ccc(-c2noc(-c3ccc(Br)cc3)n2)cc1 | 1.04 (inactive) | 1 (inactive) | –
COc1ccc(-c2noc(COc3ccc(F)cc3)n2)cc1 | – | 1 (inactive) | 1 (inactive)
COc1ccc(-c2noc(C34CC5CC(CC(C5)C3)C4)n2)cc1 | 1.04 (inactive) | 1 (inactive) | –
Cc1cccc(-c2noc(-c3cccc(Cl)c3)n2)c1 | 1 (inactive) | 1 (inactive) | –
CSc1ccccc1-c1nc(-c2cccnc2)no1 | 1.07 (inactive) | 1 (inactive) | –
Cc1cccc(-c2nnc(SCC(=O)Nc3ccccc3C(C)C)o2)c1 | – | 1 (inactive) | 1 (inactive)
Clc1ccc(OCc2nc(-c3ccc(Br)o3)no2)cc1 | – | 1 (inactive) | 1 (inactive)

SMILES | proportion of mobile M. hapla J2 (Meloidogyne hapla J2) | proportion of mobile D. dipsaci (Ditylenchus dipsaci) | proportion of mobile C. elegans dauer larvae [1]
CCOc1ccccc1-c1nc(-c2cccc(C)c2)no1 | – | 1 (inactive) | 1 (inactive)
O=C(CSc1nnc(-c2ccc(Cl)cc2)o1)c1ccccc1 | – | 1 (inactive) | 1 (inactive)
COc1ccc(-c2noc(COc3ccc(C)cc3C)n2)cc1 | – | 1 (inactive) | 1 (inactive)
O=C(CSc1nnc(-c2cccnc2)o1)c1ccc(Br)cc1 | – | 1 (inactive) | 1 (inactive)
Cc1c(C)n(C(=O)CSc2nnc(-c3ccccc3)o2)c2ccccc12 | – | 1 (inactive) | 1 (inactive)
Cc1ccc(-c2noc(-c3ccco3)n2)s1 | – | 1 (inactive) | 0.812 (inactive)
COc1ccc(-c2nnc(SCC(=O)Nc3cccc(Cl)c3Cl)o2)cc1 | – | 1 (inactive) | 1 (inactive)
CC(=O)Nc1cccc(-c2nnc(SCc3ccccc3)o2)c1 | – | 1 (inactive) | 1 (inactive)
Cc1ccc(-c2noc(COc3cc(C)ccc3C)n2)cc1 | – | 1 (inactive) | 1 (inactive)
COc1ccc(-c2nnc(SCc3ccc(C#N)cc3)o2)cc1 | – | 1 (inactive) | 1 (inactive)
COc1ccc(-c2noc(-c3ccccc3C(=O)Nc3cccc(C)c3C)n2)cc1 | – | 1 (inactive) | 1 (inactive)
O=C(CSc1nnc(-c2ccncc2)o1)Nc1cccc(Cl)c1Cl | – | 1 (inactive) | 1 (inactive)
CC(C)Oc1ccc(-c2nc(-c3ccncc3)no2)cc1 | – | 0.941 (inactive) | 0 (active)
CC(=O)c1c(C)cc(C)c(CSc2nnc(-c3ccco3)o2)c1C | – | 1 (inactive) | 1 (inactive)
Clc1ccc(-c2nc(C3CCCCC3)no2)cc1 | – | 1 (inactive) | 1 (inactive)
Cn1c(SCc2nc(-c3ccccc3)no2)nnc1-c1ccco1 | – | 1 (inactive) | 1 (inactive)
Ic1ccc(OCc2nc(-c3ccncc3)no2)cc1 | – | 1 (inactive) | 1 (inactive)
Cc1cccc(-c2noc(-c3ccccc3Br)n2)c1 | – | 1 (inactive) | 1 (inactive)
COc1nc2ccc(C)cc2cc1-c1noc(-c2cccnc2)n1 | – | 1 (inactive) | 1 (inactive)
Cc1ccc(C)c(-c2nc(-c3ccc(Cl)cc3)no2)c1 | – | 1 (inactive) | 1 (inactive)
Cc1ccc(-c2nnc(SCC(=O)NCCc3ccccc3)o2)cc1 | – | 1 (inactive) | 1 (inactive)
COc1cccc(-c2noc(COc3ccccc3C)n2)c1 | – | 1 (inactive) | 1 (inactive)
Cc1ccc(OCc2nc(-c3cccnc3)no2)cc1C | – | 1 (inactive) | 1 (inactive)

SMILES | proportion of mobile M. hapla J2 (Meloidogyne hapla J2) | proportion of mobile D. dipsaci (Ditylenchus dipsaci) | proportion of mobile C. elegans dauer larvae [1]
COc1ccc(-c2nnc(SCC(=O)Nc3ccc(Cl)cc3Cl)o2)cc1 | – | 1 (inactive) | 1 (inactive)
CCOc1ccc(NC(=O)CSc2nnc(-c3ccccc3Cl)o2)cc1 | – | 1 (inactive) | 1 (inactive)
Cc1ccccc1-c1noc(COc2ccc(Cl)cc2Cl)n1 | – | 1 (inactive) | 1 (inactive)
Cc1cccc(-c2nnc(SCC(=O)NCCc3ccccc3)o2)c1 | – | 1 (inactive) | 1 (inactive)
Cc1ccc(C)c(OCc2nc(-c3cccnc3)no2)c1 | – | 1 (inactive) | 1 (inactive)
Clc1ccccc1-c1nc(-c2ccc3c(c2)OCO3)no1 | – | 1 (inactive) | 1 (inactive)
COc1ccc(-c2noc(-c3ccc(C)cc3)n2)cc1 | – | 0.932 (inactive) | 1 (inactive)
Cn1cc(C(=O)CSc2nnc(-c3cccc(Cl)c3)o2)c2ccccc21 | – | 1 (inactive) | 1 (inactive)
Cc1ccc(-c2nc(-c3ccncc3)no2)cc1Cl | – | 1 (inactive) | 1 (inactive)
COc1ccc(-c2nnc(SCC(=O)c3ccc(C)o3)o2)cc1 | – | 1 (inactive) | 1 (inactive)
Cc1ccc(SC(C)c2nc(-c3ccncc3)no2)cc1 (centres undefined) | – | 1 (inactive) | 0.8 (inactive)
Brc1ccc(CSc2nnc(-c3cccnc3)o2)cc1 | – | 1 (inactive) | 1 (inactive)
Cc1cccc(-c2nc(-c3ccc4c(c3)OCO4)no2)c1 | – | 1 (inactive) | 1 (inactive)
Cc1cccc(OCc2nc(-c3ccc(-n4cccc4)cc3)no2)c1 | – | 1 (inactive) | 1 (inactive)
O=S(=O)(CCC(F)=C(F)F)c1ncc(Cl)s1 [fluensulfone] | – | 1 (inactive) | 1 (inactive)
Cc1ccccc1-c1nc(-c2ccccc2Cl)no1 | – | 1 (inactive) | 1 (inactive)
Cc1cccc(-c2noc(COc3ccc(Cl)cc3C)n2)c1 | – | 1 (inactive) | 1 (inactive)
CCOc1ccc(-c2nc(-c3cccnc3)no2)cc1OCC | – | 1 (inactive) | 1 (inactive)
CC(C)c1ccc(NC(=O)CSc2nnc(-c3ccc(Br)cc3)o2)cc1 | – | 1 (inactive) | 1 (inactive)
COc1ccc(C(=O)CSc2nnc(-c3cccc(Br)c3)o2)cc1 | – | 1 (inactive) | 1 (inactive)
COc1ccc(-c2noc(-c3ccc(Cl)cc3Cl)n2)cc1 | – | 1 (inactive) | 1 (inactive)
COc1nc(-c2ccccc2)ccc1-c1noc(C(C)C)n1 | – | 1 (inactive) | 1 (inactive)
COc1ccccc1-c1nc(-c2ccc(C)cc2)no1 | – | 1 (inactive) | 1 (inactive)

SMILES | proportion of mobile M. hapla J2 (Meloidogyne hapla J2) | proportion of mobile D. dipsaci (Ditylenchus dipsaci) | proportion of mobile C. elegans dauer larvae [1]
Cc1ccc(-c2noc(-c3ccc(Cl)cc3)n2)cc1 | – | 1 (inactive) | 1 (inactive)
c1ccc(-c2noc(COc3cccc4ccccc34)n2)nc1 | – | 1 (inactive) | 1 (inactive)
Fc1cccc(-c2nc(-c3ccccc3)no2)c1 | – | 1 (inactive) | 1 (inactive)
O=C(CSc1nnc(-c2ccco2)o1)Nc1cccc(Cl)c1Cl | – | 1 (inactive) | 1 (inactive)
Clc1cc(Br)ccc1OCc1nc(-c2ccccn2)no1 | – | 1 (inactive) | 1 (inactive)
CCCOc1ccc(-c2nc(-c3ccncc3)no2)cc1 | – | 1 (inactive) | 0.5 (active)
Cc1ccccc1-c1nc(-c2cccc(NC(=O)c3cccs3)c2)no1 | – | 1 (inactive) | 1 (inactive)
CCOc1nc(-c2ccccc2)ccc1-c1noc(CC)n1 | – | 1 (inactive) | 1 (inactive)
Cc1cccc(-c2noc(COc3ccc(Cl)cc3)n2)c1 | – | 1 (inactive) | 1 (inactive)
Clc1ccc(CSc2nnc(-c3ccccc3)o2)c(Cl)c1 | – | 1 (inactive) | 1 (inactive)
O=C(CSc1nnc(-c2cc3ccccc3o2)o1)NC1CC1 | – | 1 (inactive) | 1 (inactive)
COc1ccccc1OCc1nc(-c2ccc(Br)cc2)no1 | – | 1 (inactive) | 1 (inactive)
Brc1ccc(-c2noc(-c3ccc(Br)o3)n2)o1 | – | 1 (inactive) | 1 (inactive)
CCNC(=O)c1ccccc1-c1nc(-c2ccccc2)no1 | – | 1 (inactive) | 1 (inactive)
CC(Oc1ccccc1)c1nc(-c2ccccn2)no1 (centres undefined) | – | 1 (inactive) | 1 (inactive)
Cc1cccc(OCc2nc(-c3ccccc3)no2)c1 | – | 1 (inactive) | 1 (inactive)
CC(C)(C)NC(=O)CSc1nnc(-c2ccc(C(C)(C)C)cc2)o1 | – | 1 (inactive) | 1 (inactive)
CC(C)CCC(=O)Nc1ccccc1-c1nc(-c2ccncc2)no1 | – | 1 (inactive) | 1 (inactive)
CCCc1ccc(-c2ccc(-c3nc(-c4ccccn4)no3)cc2)cc1 | – | 1 (inactive) | 1 (inactive)
C#CCOc1ccc(-c2nc(-c3ccccc3)no2)cc1 | – | 1 (inactive) | 1 (inactive)
Cc1ccc(C(=O)CSc2nnc(-c3ccco3)o2)o1 | – | 1 (inactive) | 1 (inactive)
COc1ccc(-c2nc(-c3ccc(C(F)(F)F)cc3)no2)cc1 | – | 1 (inactive) | 1 (inactive)
c1ccc2c(-c3nc(-c4ccncc4)no3)cccc2c1 | – | 1 (inactive) | 1 (inactive)
